About 83,000 compounds went through this panel and 20% of them were active in at least one assay; those are over-represented in the sample as a whole.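 For each line, cells grew in 96-well plates with the test compound present at a single concentration for 48 hours.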 A number with no mark means an inactive call. The source made the active and inactive calls. Rule for the calls: active = growth percent below 10; inactive = the rest.

Assay in all cases: NCI-60 one-dose screen, 48 h (100 = growth as untreated, 0 = no growth, -100 = all killed)
What all share (conditions): 10 µM unless noted

For test [1], the system named is DU-145 prostate.
Test [2] has as its system K-562 leukemia.
Test [3] has as its system MALME-3M melanoma.
Test [4] deals with MDA-MB-231 breast.
For test [5], the system named is RXF 393 renal.
Test [6] has as its system SF-268 CNS.
In test [7] the test system is SF-539 CNS.
Test [8] concerns UACC-257 melanoma.
The subject of test [9] is M14 melanoma.
Test [10] deals with HCT-15 colon.
The test system of test [11] is HT29 colon.
The subject of test [12] is SNB-75 CNS.
Test [13] has as its system SNB-19 CNS.
The subject of test [14] is U251 CNS.
Test [15] concerns PC-3 prostate.
Test [16] deals with SK-MEL-5 melanoma.
Test [17] concerns UACC-62 melanoma.
Test [18] concerns LOX IMVI melanoma.
The subject of test [19] is SK-MEL-28 melanoma.

In the case of `Fc1cnccc1-c1nc2ccc3[nH]ncc3c2c2c1CCCC2`, the growth in test [1] was 24.1%; in test [2], 30.9%; in test [3] it was 44.2%; in test [4], 51.2%; in test [5] it was -23.9% (active); in [6] it was 31.9%. The growth is 5.76% (active) in test [7]; 63% in [8]; 26% in test [9]; 12.4% in test [10]; 25.4% in [11]; -25.5% (active) in test [12]. For the same compound, the growth in [13] is 44.2%; in [14], 29.6%; in test [15], 27.1%; in test [16] it was 29%; in [17], 17.3%; in test [18], 22.8%. In test [19], the growth was 24.3%.
Take `Cc1ccc(Nc2nc(NCCO)c3ccccc3n2)cc1C`: the growth in test [1] is -14.6% (active); in test [2], 11.1%; in [3], 43.8%; in test [4] it was 12.6%; in test [5] it was 42.5%; in test [6], 20.1%. For the same compound, the growth in [7] is 7% (active); in test [8], 62%; in [9], 24.4%; in test [10], 15.6%; in test [11], 12.9%; in [12] it was 39.6%. The growth in [13] was 57%; in test [14], 15.1%; in test [15], 35.7%; in [16], -18.6% (active); in test [17] it was 35.7%; in [18], 8.62% (active). Besides, the growth in test [19] was 52.5%.
For `CC(C)OC(=O)c1ccc([N+](=O)[O-])cc1`, the growth in [1] was 116%; in test [2] it was 117%; in test [3] it was 131%; in test [4], 102%; in test [5], 116%; in [6], 119%. Further, the growth is 112% in [7]; 101% in test [8]; 108% in test [9]; 107% in test [10]; 102% in test [11]; 111% in [12]. For the same compound, the growth is 109% in [13]; 106% in test [14]; 102% in test [15]; 106% in test [16]; 100% in test [17]; 98% in test [18]. Besides, the growth in test [19] was 110%.
For the compound `C=CCn1c(C)nc2cc(Nc3nc(Nc4ccc5nc(C)n(CC=C)c5c4)nc4ccccc34)ccc21`, the growth in [1] is 115%; in test [2], 102%; in test [3], 94.5%; in test [4] it was 90%; in test [5], 124%; in test [6] it was 113%. Also, the growth in [7] is 98.6%; in test [8], 102%; in [9], 109%; in [10], 107%; in test [11], 103%; in test [12], 90.8%. Also, the growth was 100% in [13]; 94.4% in test [14]; 95.8% in test [15]; 99.7% in [16]; 95.8% in test [17]; 93.3% in [18]. Also, the growth in test [19] was 106%.
`CCN(CC)CCC(CNc1ccnc2cc(Cl)ccc12)c1ccc(O)cc1` (stereo not drawn): the growth in test [1] was 91.4%; in test [2], 10.6%; in test [3], 93.5%; in test [4] it was 74.1%; in test [5], 52.5%; in test [6] it was 69.5%. Moreover, the growth in test [7] was 88.4%; in test [8], 93.4%; in [9], 6.04% (active); in test [10], 109%; in test [11], 29.5%; in test [12], 85.7%. The growth was 103% in test [13]; 81.3% in test [14]; 61.1% in [15]; 91.9% in [16]; 103% in test [17]; 50.4% in test [18]. Further, in test [19], the growth was 107%.
Turning to `COc1ccc2nc(C)cc(Nc3ccccc3O)c2c1`, the growth is 63.9% in test [1]; 6.3% (active) in test [2]; -12.4% (active) in test [3]; 9.5% (active) in test [4]; -41.7% (active) in [5]; 64.8% in [6]. The growth in test [7] is -72.7% (active); in test [8], 75.1%; in test [9], 81.8%; in test [10], 32.8%; in test [11], 18.9%; in test [12] it was -93.2% (active). Besides, the growth in test [13] was 26%; in test [14] it was -27.5% (active); in test [15], 47.1%; in [16], 72.9%; in test [17], 56.5%; in [18] it was 2.48% (active). In [19], the growth is 33.4%.
Consider `O=C(c1ccccc1)N(CCCCl)C(=O)N(CCCCl)C(=O)c1ccccc1`, for which the growth is 102% in test [1]; 91.1% in test [2]; 91.8% in test [3]; 85.7% in [4]; 111% in test [5]; 100% in test [6]. Moreover, the growth in [7] is 97.2%; in [8], 100%; in test [9], 96.4%; in [10], 94.6%; in [11], 82.1%; in test [12], 104%. For the same compound, the growth is 97.4% in [13]; 88.5% in test [14]; 72.1% in test [15]; 89.6% in test [16]; 65.2% in [17]; 90% in test [18]. Moreover, in test [19], the growth is 133%.

For the origin of these results see PubChem BioAssay (NCI).
